# Hits are enriched below; roughly 7.7% of the tested compounds scored in any of these assays.
# FMDV inh: antivirals against foot and mouth disease virus; FMDV antiviral cell-based qHTS; Potency, µM (titrated, usually from 57.9 µM), most hits filed as inhibitors; 410,000 tested, 1.2% active; AID 1159524; calls by dose curve; tested in HEK293T cells; also: read-out not given here; nearly all actives have a fitted effect of over 45% in size
# FBPA Giardia inh: blocks Giardia fructose-bisphosphate aldolase activity; A8B2U2; purified Giardia FBPA; Potency, µM (doses to about 59.6 µM), usual class: inhibitors; 290,000 tested, 0.71% active; AID 2451; also: nearly all actives have a fitted effect of over 55% in size
# Target sequence (A8B2U2 whole entry, looked up): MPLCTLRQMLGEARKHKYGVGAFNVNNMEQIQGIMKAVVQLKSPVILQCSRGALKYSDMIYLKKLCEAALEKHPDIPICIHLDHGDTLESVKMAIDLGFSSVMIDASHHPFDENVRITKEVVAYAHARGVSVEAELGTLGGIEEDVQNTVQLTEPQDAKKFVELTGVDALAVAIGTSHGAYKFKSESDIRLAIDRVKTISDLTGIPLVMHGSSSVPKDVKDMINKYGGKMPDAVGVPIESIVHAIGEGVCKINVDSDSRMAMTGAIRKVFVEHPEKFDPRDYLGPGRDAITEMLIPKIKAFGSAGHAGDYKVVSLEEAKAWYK
#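 Giardia FBPA (40 nM reagent) was preincubated 10 min at RT with compound (up to 57.5 uM final), then substrate plus GAPDH/TPI/NAD/arsenate coupling system with diaphorase/resazurin was added; resorufin fluorescence (525/598 nm) was read after 20 min.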
# HCMV inh: inhibitors of human cytomegalovirus; AID 1259415; HFF cells, HCMV-luciferase reporter, 72 h; active compounds read low; activity change, negative = inhibition, % at 57.5 µM; 410,000 tested, 4.5% active; in the data active = activity change below about -60%; inconclusive = no clear call, values can overlap the other calls; inactive = above about -39%
#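 Screen run at 2 compound doses on HFFs infected with reporter HCMV, MOI 1 PFU/cell. Luciferase activity from cell lysates at 72 h post infection gave inhibition relative to buffer-only and Salinomycin wells.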
# RE007 growth inh: less growth of the S. pombe RE007 Vpr strain | S. pombe RE007 Vpr strain, BacTiter-Glo ATP luminescence, 24 h | Potency, µM (doses to about 92.2 µM), actives largely listed as inhibitors | 360,000 tested, 0.21% active | AID 651644; active = well fitted falling curve with a large enough effect; inconclusive = small, poorly fitted or top-dose-only effect; inactive = no such curve, though single readings can be large or run the other way; also: nearly all actives have a fitted effect of over 50% in size
#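 Fission yeast strain RE007, carrying one chromosomally integrated HIV-1 vpr copy, was seeded at OD 0.01 in PMG+AL medium with 23 nL pinned compound. After 24 h at 30 °C and 99% humidity, viability was read by BacTiter-Glo luminescence.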
# Sm TGR inh: S. mansoni TGR enzyme inhibition; Potency, µM (titrated, usually from 114 µM), hits mostly inhibitors; Q962Y6; AID 485364; 360,000 tested, 3% active; purified TGR, DTNB reduction, TNB absorbance 405 nm; also: nearly all actives have a fitted effect of over 60% in size
#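 Kinetic colorimetric format: TGR-catalysed, NADPH-driven DTNB reduction monitored via TNB absorbance. Enzyme dispensed at 20 nM; compound exposure 15 min at room temperature before reaction start.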
# TbPYK inhibitor: T. brucei pyruvate kinase inhibition; TbPYK enzyme, Kinase-Glo Plus ATP luminescence, 45 min; Potency, µM (doses to about 76.8 µM), usual class: inhibitors; 410,000 tested, 0.12% active; also: nearly all actives have a fitted effect of over 50% in size
#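 Glycolytic pyruvate kinase of T. brucei was incubated with substrate, test compound and 130 uM ADP for 45 minutes at room temperature. Luminescent Kinase-Glo Plus signal was measured after 10 minutes.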
# Numbers stand for hits; n = inactive; u = inconclusive; x = no result shown; + = active, no number; ! = not active in a repeat; [ ] = remark or other dose. Unless noted, calls follow the shape of the dose curve; as a rule, active = well fitted curve in the direction sought with a large enough effect; inconclusive = small, poorly fitted or top-dose-only effect, or another doubt; inactive = no such curve, though single readings can be large; an effect the other way counts as inactive or inconclusive.
SMILES,FMDV inh,FBPA Giardia inh,HCMV inh,RE007 growth inh,Sm TGR inh,TbPYK inhibitor
Cc1[nH]c2ccc(Br)cc2c(=O)c1CN1CCCCCC1,n,n,n,n,n,n
COc1cc(=O)n2c(c1C(=O)NCc1ccco1)CCN(Cc1cccc(Cl)c1)CC2,n,x,x,x,x,x
O=C(O)CCc1ccc(-c2ccc(F)cc2)n1Cc1ccco1,n,n,n,n,50.1µM,n
Cc1cccc2cc(CN(C(=O)c3ccc(N4CCCCC4)cc3)C3CC3)c(N3CCC(O)CC3)nc12,n,x,x,x,x,x
COc1cccc(CNC(=O)C2CCCN(S(=O)(=O)c3cn(C)cn3)C2)c1 (stereo unspecified),n,x,n,x,n,n
CC(=O)Nc1ccc(S(=O)(=O)Nc2cccc(-c3ccc(N4CCCCCC4)nn3)c2)cc1,n,x,n,x,n,n
COCCn1c(=O)c(-c2ccc(OC)cc2)nc2cnc(OCc3ccccc3)nc21,n,n,x,x,x,x
CCc1cc2c(=O)c(-c3ccc4c(c3)OCCO4)c(C)oc2cc1OS(C)(=O)=O,u,n,-63,n,n,n
CC(=O)Oc1oc(-c2ccccc2)nc1/C=N/c1ccccn1,x,n,n,n,28.2µM,n
COc1ccc(C)cc1NC(=O)Cn1c(=O)oc2cc(S(=O)(=O)NCc3ccccc3)ccc21,n,x,+,x,n,n[15.4 µM]
CCOc1ccccc1NC(=O)/C=C/C(N)=O,x,n,n,n,3.98µM,n
CCCC(C(=O)Nc1c(C)cccc1C)N1C(=O)C(=O)c2ccccc21 (stereo unspecified),x,x,n,x,x,x
CC(C)OP(=O)(OC(C)C)C1(NS(=O)(=O)c2ccc(Cl)cc2)C=C(Cl)C(=O)C(Cl)=C1,n,n,n,n,0.79µM,u
CCCCN1CC(N2CCCC2)CS1(=O)=O (stereo unspecified),x,x,n,x,x,x
CN(Cc1nc(Cc2ccccc2F)no1)Cc1cccc2ncccc12,15.8µM,n,-84.7,n,n,n
Cc1ccc(S(=O)(=O)CCC(=O)Nc2cc(Cl)ccc2-n2cncn2)cc1,n,x,n,n,18µM,n
Cc1ccc(NC(=O)CSc2nn(-c3ccc(Cl)cc3)c(=S)s2)cc1S(=O)(=O)N(C)C,u,n,-82.6,n,n,n
COc1ccc(/C=C/C(=O)c2ccccc2)cc1COc1ccccc1F,20µM,n,n,n,n,n
Cc1cc(C)c(S(=O)(=O)Nc2ccc3c4c(cccc24)CC3)c(C)c1,n,n,-100,n,n,n
CCOC(=O)CNC(=O)CSc1nnc(-c2ccco2)n1N,n,n,n,n,n,n
COc1ccc2cc(/C=C3\SC(=S)NC3=O)c(N3CCOCC3)nc2c1,28µM,n,-88,n,n,n
C/C(=N\NC(=O)C(c1ccccc1)c1ccccc1)c1ccccn1,u,n,-99,n,n,n
CCOC(=O)Cn1cc(C=C2C(=O)N(C)C(=O)N(C)C2=O)c2ccccc21,n,n,n,n,n,n
COc1ccc(NC(=O)c2ccc(-c3ccccc3)cc2)cc1NS(=O)(=O)c1ccc(F)cc1,u,n,-95,n,n,n
O=C(c1ccccc1C(F)(F)F)N1CC2ON=C(c3c(F)cccc3Cl)C2C1 (stereo unspecified),x,x,n,x,x,x
SMILES,FMDV inh,FBPA Giardia inh,HCMV inh,RE007 growth inh,Sm TGR inh,TbPYK inhibitor
COc1cc(OC)c(NC(=O)c2cc3c(=O)oc4ccc(C)cc4c3s2)cc1Cl,n,x,n,x,n,n
CSc1ncc(/C=C2/C(=O)NC(=O)N(C)C2=O)cn1,n,n,n,n,1.41µM,u
O=C(NCCc1ccc(Cl)cc1)c1ccc(Nc2nc3ccccc3n3nnnc23)cc1,u,x,n,x,n,n
C#CCNC(=O)C1=C[C@H](c2csc3ccccc23)C[C@H](OCCCCO)O1,n,n,n,n,45µM,n
CCCCN(CCCC)c1nc(-c2ccccc2)nc2ccccc12,n,x,n,x,n,n
Cc1ccc(NC(=O)CCC(=O)N2Cc3ccccc3Oc3ncccc32)cc1F,n,x,n,x,n,n
O=S(=O)(c1ccccc1)N1N=C(c2ccc(Br)cc2)CC1c1ccco1 (stereo unspecified),n,n,-60,n,56µM,u
CCCN(CCC)c1nc(-c2ccccn2)nc2ccccc12,u,n,-100,n,n,n
Cc1cc(C)c2c(=O)n(CC(=O)Nc3cccc(Cl)c3C)sc2n1,n,n,n,u,n,u
COc1cc(OC)cc(C(=O)N2CC(=O)Nc3ccc(Cl)cc3C2c2ccccc2)c1 (stereo unspecified),n,x,n,x,n,n
COc1ccc(/C=C/C(=O)C23CC4CC(CC(C4)C2)C3)cc1CN1CCOCC1,u,n,-82,n,n,n
CCCCNc1cc(NC(C)=O)cc2cc(OC)c(OC)cc12,x,u,n,n,u,n
CCOc1ccc(NC(=O)CSc2cc(C)c3ccccc3n2)cc1,n,x,u,x,n,n
Cc1cc(C(=O)N/N=C/c2ccc([N+](=O)[O-])s2)c2ccccc2n1,n,x,-70.4,n,n,n
O=C(NCc1ccc(F)cc1)c1ccccc1OCc1ccccc1,u,n,-63.4,n,n,n
CCOC(=O)CCn1c(=O)c2cccn2c2cccnc21,n,x,n,x,n,n
COc1cc(-c2nc(SCC(=O)Nc3ccc4c(c3)OCO4)c(-c3ccccc3)[nH]2)cc(OC)c1OC,n,x,u,x,n,n
CCCCN(CC)CCCNC(=O)c1cn(CC(C)C)c(=O)c2c1c1ccccc1n2C,n,n,n,n,32µM!,n
CCc1nnc(NC(=O)c2nc(SCc3cccc(C)c3)ncc2Cl)s1,n,x,n,x,n,n
CCOc1ccc(-n2c(=O)c3c(C)c(C)sc3n(CC(=O)C(C)(C)C)c2=O)cc1,n,x,n,x,n,n
Cc1ccc(Sc2c([N+](=O)[O-])ncn2C)cc1,u,n,n,n,u,n
O=C(NCCN1CCOCC1)C1(C(F)(F)F)C/C(=C\CCO)CCCO1 (stereo unspecified),x,n,x,x,x,x
Cc1cc(C)cc(OCC(=O)N(Cc2ccco2)Cc2ccccc2Cl)c1,n,x,n,x,n,n
CCN(CC)S(=O)(=O)c1cccc(NC(=O)c2ccc(-n3nc(C)cc3C)cc2)c1,20µM,n,-83,n,n,n
COC(=O)C1(C(F)(F)F)N=C(C(F)(F)F)Nc2ccc(Cl)cc21 (stereo unspecified),n,n,-102,n,n,n
CNC(=S)NNC(=O)c1ccccc1Br,n,n,n,n,n,n
COc1cc2[nH]c(Cl)c([N+](=O)[O-])c2cc1OC,u,5µM,n,n,2µM,u
